# Bioassay records from PubChem.
# Shown are actives, neighbours in structure and some others; about 3.4% of the full set was active somewhere.
# Vif inh: HIV Vif self-association inhibitors, primary screen, imaging, HEK293T, single point; inhibition, % at 7.49 µM; hit rate 0.35% among 340,000; HEK293T cells, Vif self-association by quenched fluorescence, 24 h; AID 602346, 2012; in the data active means inhibition above about 50%, passing the limit was not always enough; inconclusive means no clear call, values can overlap the other calls; inactive means below about 31%
# esBAF inh: Bmi1 luciferase reporter increase in mESCs, primary screen, esBAF inhibitor project, mouse ES cells, Bmi1 luciferase knock-in, single point; hit rate 2% among 350,000; reporter increase, % at 12.5 µM; 24 h; 100% = twice the neutral-well signal; in the data active means activation above about 40%; inconclusive means no clear call, values can overlap the other calls;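 further: 0% = median of the plate's neutral control wells and 100% = double that signal; a rise in the Bmi1 reporter signal indicates esBAF inhibition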
# HSF1 inhib: HSF1 inhibitors in luciferase reporter cells, primary screen, cell-based, NIH3T3, luminescence; NIH3T3-HGL HSE-luciferase, MG132-induced, luminescence 8 h; stronger effect = lower value; AID 2098, 2009; hit rate 0.77% among 300,000; activity change, negative = inhibition, % at 7.5 µM (by protocol);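 active means more than half of replicate wells show activity change below -50%, luminescence cut by over half; inconclusive means some wells, but at most half, below -50%; inactive means no replicate well below -50%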;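 further: luciferase reports HSF-1 transcriptional activity via heat shock element; 0% = median of DMSO wells and -100% = zero luminescence signal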
# HSF-1 act: HSF-1 activators, primary screen, NIH3T3-HGL cells, MG132 stress, luminescence, single point. NIH3T3-HGL HSF-1 luciferase reporter, 8 h; 100% = twice DMSO control signal. activation, % at 9 µM. hit rate 1.7% among 300,000. AID 504408, 2011;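 active means mean replicate activation of at least 50% with a set share of replicates each reaching 50%; inconclusive means only one of those two conditions met; inactive means mean below 50% and too few replicates reaching it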;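 further: 0% = median of the neutral control wells and 100% = twice that signal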
# An asterisk follows results filed as active; ? = inconclusive; . = not tested or not shown; + = active, no number.
SMILES,Vif inh,esBAF inh,HSF1 inhib,HSF-1 act
COc1ncccc1-c1nnn(-c2ccc(Cl)c(Cl)c2)n1,6.2,87.7*,35.8,44.7
CC(C)C#Cc1cnc2c(c1)C(=O)N([C@H](C)CO)C[C@H](C)[C@@H](CN(C)C(=O)c1cccc(F)c1)O2,.,0.2,.,.
COc1ccc(Cl)cc1NC(=O)c1cc(-c2ccccc2O)n[nH]1,-12.0,.,-3.6,30.2
CC(NC(=O)CCCN1C(=O)c2ccccc2C1=O)c1ccc2c(c1)CCCC2 (centres undefined),0.7,4.8,118.1,203.3*
CC(=O)N(C)C[C@H]1Oc2ncc(C#CC3(O)CCCC3)cc2C(=O)N([C@@H](C)CO)C[C@H]1C,.,0.5,.,.
Clc1ccc(OCc2nnc(-c3ccccc3Br)o2)c(Cl)c1,0.2,78.8*,36.0,61.1*
Cc1ccccc1NC(=O)c1sc2nc(N3CCOCC3)c3c(c2c1N)CCCC3,1.4,53.8*,12.3,23.8
O=C(N[C@@H]1CC[C@H](CCNC(=O)C2CCC2)O[C@H]1CO)c1ccccn1,.,-5.2,.,.
C/C(=N\Nc1cccc2cccnc12)c1ccccc1O,-3.2,.,29.8,53.8*
C[C@@H]1CCCCO[C@H](CN(C)S(=O)(=O)c2cccs2)[C@@H](C)CN([C@@H](C)CO)C(=O)c2cc(NS(=O)(=O)c3ccccc3)ccc2O1,.,0.8,.,.
COc1cccc(C(=O)N/N=c2\sc3ccccc3n2C)c1,-6.9,.,43.6,81.1*
COc1cc2ccccc2cc1C(=O)NC1CCCC1,5.3,96.4*,.,.
O=[N+]([O-])c1ccccc1CCc1cnc(Cl)s1,.,3.3,-63.3*,-70.2
CCN1CCN(C(=O)c2ccc(CSc3ccc(C)cc3)cc2)CC1,-0.6,5.6,1.3,20.0
C[C@@H]1CCCCO[C@H](CN(C)Cc2ccc(C(F)(F)F)cc2)[C@@H](C)CN([C@@H](C)CO)C(=O)c2cc(NS(=O)(=O)c3ccccc3)ccc2O1,.,2.7,.,.
CC1CCCCC1NC(=O)COc1ccccc1C#N (centres undefined),-8.9,52.7*,.,.
Cc1cccc(OCCN2C(=O)c3ccccc3C2=O)c1,0.9,.,21.2,41.7
O=C(NCC1CC1)[C@@H]1[C@@H](CO)[C@@H]2Cn3c(ccc(-c4ccccc4)c3=O)[C@@H]2N1Cc1cocn1,.,0.6,.,.
CCCC(=O)Nc1ccc2c(c1)OC[C@@H](C)N(Cc1nccs1)C[C@H](C)[C@@H](OC)CN(C)C2=O,.,2.6,.,.
CCc1ccccc1NC(=O)COc1ccc2c(=O)c(Oc3cc(C)ccc3C)coc2c1,-2.3,.,28.7,70.6*
CC(C)(C)c1ccc(C(=O)O/N=C(\N)c2ccccc2)cc1,-0.1,-60.1,-93.5*,-94.9
NC(=O)NC(=O)COC(=O)c1ccc2noc(-c3ccccc3)c2c1,-20.1,68.2*,9.5,13.4
CNC[C@@H]1OCCCC[C@H](C)Oc2ccc(NC(=O)Nc3ccc(F)cc3)cc2C(=O)N([C@H](C)CO)C[C@@H]1C,.,-1.5,.,.
COc1cccc(N=c2oc3ccc(OC)cc3cc2-c2nc3ccccc3[nH]2)c1,5.2,7.8,28.3,53.8*
Cc1ccc(N2CCN(/N=C/c3ccccc3[N+](=O)[O-])CC2)cc1,-0.8,15.2,9.7,22.0
SMILES,Vif inh,esBAF inh,HSF1 inhib,HSF-1 act
Cc1ccc(NC(=O)c2ccc3ccccc3n2)cc1S(=O)(=O)N(C)C,-7.6,82.6*,28.2,15.7
Cc1cccc(Oc2coc3cc(OC(=O)c4cc5ccccc5oc4=O)ccc3c2=O)c1,23.1,53.6*,7.7,19.0
Brc1ccc(-c2ccc(/C=N/Nc3nc4ccccc4[nH]3)o2)cc1,20.2,?,203.5,163.1*
C[C@@H]1CN([C@@H](C)CO)C(=O)c2cc(C3=CCCCC3)cnc2O[C@H]1CN(C)C(=O)C1CCOCC1,.,4.7,.,.
COCCn1c(C)cc(C(=O)COC(=O)c2cccnc2SC)c1C,0.3,.,-70.4,-70.4
CC(=O)COc1ccc2c(C)c(C)c(=O)oc2c1,5.8,11.3,2.8,13.8
CCCN(CC1CC1)C(=S)NC(=O)c1ccccc1C,0.2,-1.3,.,.
CC12COC3(C(=O)Nc4ccc5ccccc5c4)CC1CCC32C (centres undefined),8.7,.,30.7,61.6*
O=C(CSC(=S)N1CCSCC1)c1ccc(Cl)cc1,8.2,.,5.1,-6.2
C[C@@H]1CCCCO[C@@H](CN(C)CC2CC2)[C@@H](C)CN([C@H](C)CO)C(=O)c2cc(NS(=O)(=O)c3ccccc3)ccc2O1,.,-2.1,.,.
CC1(C)Cc2c(C#N)c(NCc3ccco3)nc(-c3ccco3)c2CO1,-2.9,-6.9,-3.5,3.9
Cc1cc(N2CCOCC2)nc2ccc(NC(=O)CCC(=O)N3CCN(c4ccccc4)CC3)cc12,3.5,53.2*,-1.0,-0.7
O=C1S/C(=C/c2ccc(N3CCOCC3)o2)C(=O)N1Cc1c(F)cccc1Cl,+,-8.4,94.2,102.3*
[O-]/[N+](=C\c1ccco1)c1ccc(Cl)cc1,-4.0,88.2*,54.5,98.8*
CC(=O)Nc1ccc(N=Nc2c(C)[nH]n(C(N)=S)c2=O)cc1,12.1,49.2*,9.3,32.6
COc1ccc(CN(C)C[C@@H]2Oc3ccc(NC(=O)Nc4cccc5ccccc45)cc3C(=O)N([C@H](C)CO)C[C@@H]2C)cc1,.,-2.9,.,.
COCC(=O)N[C@@H]1CC[C@H](CC(=O)NCc2ccccc2OC)O[C@H]1CO,.,-2.1,.,.
Cc1noc(C)c1NC(=O)Nc1ccc2c(c1)C(=O)N([C@H](C)CO)C[C@H](C)[C@H](CN(C)C(=O)Nc1ccccc1)OCCCC[C@@H](C)O2,.,1.8,.,.
CCCOc1ccc2c(C)c(CC(=O)OC)c(=O)oc2c1,-9.6,67.8*,6.9,31.3
O=C(C=Cc1ccc2c(c1)OCO2)C=Cc1ccc2c(c1)OCO2,2.4,.,.,.
Cc1[nH]c2ccccc2c1/C=N/Nc1nc(N2CCCCC2)nc(N2CCCCC2)n1,-3.4,.,-3.3,-5.1
C[C@@H]1CN([C@@H](C)CO)C(=O)c2cc(-c3ccc(C#N)cc3)cnc2O[C@@H]1CN(C)Cc1cncnc1,.,-13.1,.,.
COc1ccc(NC(=O)Nc2cc(C)ccc2OC)cc1,-0.4,19.8,1.3,22.4
CCOc1cc(C(=O)NCc2ccccc2)ccc1OCC(=O)N1CCOCC1,10.6,-1.3,-77.1*,-80.5
COc1ccc(S(=O)(=O)N(C)C[C@@H]2OCCCC[C@H](C)Oc3ccc(NS(=O)(=O)c4ccc(C)cc4)cc3C(=O)N([C@H](C)CO)C[C@H]2C)cc1,.,-1.2,.,.
SMILES,Vif inh,esBAF inh,HSF1 inhib,HSF-1 act
CC(=O)N1CCc2cc(S(=O)(=O)NCCC(=O)Nc3cccc(C)c3)ccc21,-6.7,2.9,-1.0,10.7
C[C@H](CO)N1C[C@H](C)[C@H](CN(C)S(=O)(=O)c2cccs2)Oc2c(NC(=O)Nc3cccc4ccccc34)cccc2C1=O,.,0.3,.,.
CSc1nccc(N/N=C/c2ccccc2)n1,1.1,52.2,46.4,71.9*
Cc1oc(-c2ccccc2F)nc1CN1CCC(C(=O)NC2CCCCCCC2)CC1,-5.9,-1.2,34.1,57.4*
CO[C@H]1CN(C)C(=O)c2cc(NC(=O)C3CCCC3)ccc2OC[C@@H](C)N(CC2CC2)C[C@H]1C,.,-0.1,.,.
O=C(Nc1cccnc1Cl)c1cc(-c2ccco2)on1,-5.7,45.7*,12.7,27.0
COc1ccc(OCCSc2nc(N)cc(N)n2)cc1,-3.1,67.1*,16.1,34.1
C[C@@H]1CCCCO[C@@H](CN(C)Cc2ccc(C(=O)O)cc2)[C@H](C)CN([C@H](C)CO)C(=O)c2cc(NS(=O)(=O)c3cn(C)cn3)ccc2O1,.,-4.6,.,.
COC1C=CC=C(C)C(=O)NC2=CC(=O)C(N)=C(CC(C)CC(OC)C(O)C(C)C=C(C)C1OC(N)=O)C2=O (centres undefined),-7.8,.,69.4*,69.4*
